Assay outcomes from PubChem.
A selection: hits, their analogues and other compounds. The true share with any hit is near 11%.
AmpC inh no detg: inhibitors of E. coli AmpC beta-lactamase without detergent; 330,000 tested, 0.52% active; Potency, µM (series often up to 57.1 µM), most hits filed as inhibitors; AID 485341; AmpC nitrocefin hydrolysis, absorbance 480 nm, 0.0001% Triton; P00811; note: nearly all actives have a fitted effect of over 20% in size
Target sequence (P00811 whole entry, looked up): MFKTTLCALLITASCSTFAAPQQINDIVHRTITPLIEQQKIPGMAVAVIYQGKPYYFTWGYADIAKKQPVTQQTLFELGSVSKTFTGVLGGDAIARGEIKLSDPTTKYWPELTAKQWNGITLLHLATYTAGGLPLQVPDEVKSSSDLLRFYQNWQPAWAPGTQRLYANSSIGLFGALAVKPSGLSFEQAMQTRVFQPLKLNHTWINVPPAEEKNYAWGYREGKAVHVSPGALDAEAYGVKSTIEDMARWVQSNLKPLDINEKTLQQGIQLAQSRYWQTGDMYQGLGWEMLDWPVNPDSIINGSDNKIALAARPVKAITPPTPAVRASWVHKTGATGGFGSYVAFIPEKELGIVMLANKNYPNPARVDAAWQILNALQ
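AmpC (5.3 nM in the dispensed reagent) in 20 mM phosphate pH 7.0 with 0.01% (detergent screen) or 0.0001% Triton X-100 was preincubated with compounds for 15 min at room temperature. Nitrocefin was then added from an 800 uM solution, and hydrolysis was followed at 480 nm.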
Pf growth 96h: P. falciparum growth inhibition at 96 hour, primary screen for plastid delayed-death inhibitors; P. falciparum luciferase reporter growth, 96 h; Potency, µM (doses to about 28.7 µM), usual class: inhibitors; 320,000 tested, 6.9% active
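Two-generation exposure (96 h) targets delayed-death phenotype. Reporter parasites carrying integrated firefly luciferase, in red cells at 2% hematocrit and 0.05% parasitemia final, kept at 37 C, 5% CO2; luminescence loss indicates inhibition.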
AmpC inh detg: inhibitors of E. coli AmpC beta-lactamase with detergent; AID 485294; 370,000 tested, 0.041% active; AmpC hydrolysis of nitrocefin, absorbance 480 nm, 0.01% Triton; Potency, µM (highest dose often 114 µM), usual class: inhibitors; P00811; note: nearly all actives have a fitted effect of over 25% in size
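AmpC (5.3 nM in the dispensed reagent) in 20 mM phosphate pH 7.0 with 0.01% (detergent screen) or 0.0001% Triton X-100 was preincubated with compounds for 15 min at room temperature. Nitrocefin was then added from an 800 uM solution, and hydrolysis was followed at 480 nm.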
Pf growth 48h: inhibits P. falciparum growth in the first generation, 48 h | P. falciparum luciferase growth in erythrocytes, 48 h | Potency, µM (doses to about 28.7 µM), actives largely listed as inhibitors | 310,000 tested, 5.9% active
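First compound was added to culture medium, then infected red cells at 0.1% parasitemia and 2% hematocrit (final). After incubation at 37 C under 5% CO2, luciferase detection reagent was dispensed and light output recorded.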
AMA1-RON2 inh: inhibitors of Plasmodium falciparum AMA1-RON2 interaction; AID 720542; 360,000 tested, 0.2% active; AlphaScreen AMA1-biotinylated RON2 peptide binding; Potency, µM (titrated, usually from 58.2 µM), hits mostly inhibitors; note: nearly all actives have a fitted effect of over 45% in size
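AMA1 (3D7) with his tag at 25 nM final met compounds first, then biotinylated RON2 peptide at 25 nM; detection used donor plus acceptor beads, 10 µg/mL apiece, read by AlphaScreen after 30 min at room temperature.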
HCV inhibitor: inhibitors of hepatitis C virus infection; Potency, µM (series often up to 41.8 µM), most hits filed as inhibitors; 340,000 tested, 3.4% active; AID 651820; Huh7.5.1 HCVcc-Cre infection, luciferase reporter, 44 h
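HCVcc-Cre virus at an moi near 0.5 was added right after compound to cells cultured 4 h from seeding (1,000 cells/well). Luciferase activity was determined 44 h later, 15 min after substrate addition at RT.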
Hits are given with their value; n = inactive; u = inconclusive; x = not tested or not shown; [ ] = remark or other dose. Calls come from the whole dose curve; as a rule, active = well fitted curve in the direction sought with a large enough effect; inconclusive = small, poorly fitted or top-dose-only effect, or another doubt; inactive = no such curve, though single readings can be large; an effect the other way counts as inactive or inconclusive.

SMILES	AmpC inh no detg	Pf growth 96h	AmpC inh detg	Pf growth 48h	AMA1-RON2 inh	HCV inhibitor
O=[N+]([O-])c1ccccc1C=NN1CCCCCC1	x	x	x	x	18µM	n
COc1ccc(-n2c(SCC(=O)Nc3cccc4ccccc34)nc(O)cc2=O)cc1	n	0.294µM	n	2.08µM	n	n
CCC1(c2ccccc2)NC(=O)N(CC(=O)Nc2cc(S(=O)(=O)N3CCCCC3)ccc2N(C)C)C1=O (centres undefined)	n	u	u	u	n	u
CCOC(=O)c1ccccc1NC(=O)Cn1ncc2c1-c1ccccc1OC2	x	x	n	x	x	x
CCN(CC(=O)Nc1ccccc1C(F)(F)F)C(=O)Cc1sc(C)nc1-c1ccc(F)cc1	n	u	n	15µM	n	n
Cc1ccc(S(=O)(=O)n2ccc(-c3cccc(OCc4c(F)cccc4Cl)c3)n2)cc1	n	0.74µM	n	3.7µM	n	u
COC(=O)c1c(C(=O)OC)c(-c2ccc(C)cc2)n2c1CS(=O)(=O)C2	n	1.65µM	u	x	n	n
CCc1ccc(NC(=S)NC2CC3CCCC(C2)N3Cc2cccs2)cc1 (centres undefined)	n	2.1µM	n	u	n	7.9µM
CC(C(=O)OCC(=O)c1ccc([N+](=O)[O-])cc1)N1C(=O)C2C3CCC(C3)C2C1=O (centres undefined)	n	10µM	n	n	n	n
Cc1cccc(NC(=O)c2cc3c([nH]c2=O)CC(c2ccccc2)CC3=O)c1 (centres undefined)	x	x	n	x	x	x
Cc1ccc(CCNC(=O)CCS(=O)(=O)c2cc3c(cc2Cl)NC(=O)CO3)cc1	x	x	n	x	x	x
CC(C)NC(=O)NC(=O)CSc1ccc(S(=O)(=O)N2CCCC2)cn1	n	n	n	n	n	n
CN(C)c1cc[n+](CC(=O)Nc2ccc(OC(F)F)cc2)cc1	n	0.465µM	n	2.33µM	n	n
CC(C)NCC(O)COC1C2CC3CC(C2)CC1C3 (centres undefined)	n	n	n	8.3µM	n	n
CCOc1ccc(CCNC(=O)c2cccc(S(=O)(=O)N3CCOCC3)c2)cc1OCC	n	u	u	u	n	u
Clc1ccc(-c2nc(N3CCCCC3)nc3ccccc23)cc1	n	n	n	u	n	n
O=c1cc(CSc2ccccc2)[nH]c2ccc(F)cc12	x	x	n	x	x	x
COc1cc(CNC(C)(C)CO)ccc1OCC(=O)Nc1ccc(Br)cc1	n	n	u	n	u	12.6µM
CCOC(=O)c1ccc(NC(=O)CSc2c(C(C)C)cnc3c2c(=O)n(C)c(=O)n3C)cc1	x	x	n	x	x	x
COC(=O)c1ccc(Cl)cc1NC(=O)Nc1nnc(N(C)Cc2ccccc2)s1	x	x	n	x	x	x
COCCNC(=O)CN1C(=O)c2cccnc2Oc2ccc(Cl)cc21	x	x	n	x	x	x
COc1ccc(S(=O)(=O)N2CCCC2CNC(=O)C(=O)NCc2ccccc2)cc1 (centres undefined)	31.6µM	u	u	u	n	u
O=C(Cc1ccccc1)N/N=C/c1cc(Br)cc(Cl)c1O	n	u	n	n[5.75 µM]	n	u
Cc1ccc(S(=O)(=O)NC(CC(=O)N2CCOCC2)c2ccco2)cc1 (centres undefined)	0.14µM	x	n	n	n	n
CN(C)c1ccc(NC(=O)Nc2ccc3c(c2)c(=O)n(C)n3-c2ccccc2)cc1	x	x	x	x	20µM	x
COc1ccc(CCNC(=S)c2ccccc2)cc1OC	n	5.2µM	n	4.7µM	n	8.9µM
Cc1ccc(-c2nc3c4ccccc4n(CC(=O)NCc4ccc(F)cc4)c(=O)n3n2)cc1	x	x	n	x	x	x
COCCN(CCOC)c1nc(-c2ccc(Cl)cc2)nc2ccccc12	n	u	n	n	n	u
CCOC(=O)C1CCN(C(c2cccnc2)c2c(NC(=O)c3ccco3)sc(C)c2C)CC1 (centres undefined)	n	n	n	0.29µM	n	6.3µM
O=C(CCl)Nc1ccc(Oc2cnc3ccccc3n2)cc1	n	0.74µM	n	1.7µM	n	u
